# Pf Dd2 growth – qHTS Primary assay for Inhibitors of Plasmodium falciparum Dd2 growth in vitro. P. falciparum Dd2 growth, SYBR Green, 72 h. Potency, µM (top dose mostly 28.9 µM), without a hit: top-dose activity, negative = inhibition, most hits filed as inhibitors. 120,000 tested, 4.3% active. AID 1347417, 2020; active = well fitted inhibition curve with a large enough effect;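 also: plate controls were DMSO vehicle for no effect and reference drug for full effect; nearly all actives have a fitted effect of over 65% in size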
#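 Readout: SYBR Green fluorescence, 485 nm excitation, 535 nm emission, after ~16 h lysis at 37C. Before that, Dd2-infected red cells (2.5% hematocrit) grew 72 h with compound, 29 uM top final concentration.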
# * marks the source's active call; other numbers are inactive results; i = inactive; [ ] = remark or other dose. Only a selection was taken, and hits are over-represented in it overall. Potency is read from the fitted curve at half-maximal effect.
SMILES,Pf Dd2 growth
CCCOc1cccc(-c2nc(C(=O)NCC)cs2)c1,-3.7%
Cc1noc(C)c1-c1cc(-c2ccccc2F)cn2cncc12,7.08µM*
CCOc1ccccc1C(=O)N[C@@H]1CN(Cc2ccncc2)C[C@H]1CN(C)C,5.01µM*
Clc1ccccc1C1(c2ccnc(CC3CC3)n2)CCNCC1,5.01µM*
Cc1nnc2n1CCC(NC(=O)CCc1c[nH]c3ccccc13)CC2 (centres undefined),35.8%
CN(C)C(=O)N(C)Cc1cccc(C(F)(F)F)c1,2.5%[44.1 µM]
Cc1cc(S(=O)(=O)N[C@@H]2CCOC[C@H]2Oc2ccccn2)c(C)s1,-22.6%
Cc1cc(C)cc(NC(=O)Cn2c(N3CCc4ccccc4C3)nc(C)cc2=O)c1,-9.4%
CCOC(=O)C1(Cc2ccc(F)cc2)CCCNC1 (centres undefined),2.82µM*
COc1ccc(C(=O)N[C@@H]2CCC[C@@H]2C(=O)N2CCOCC2)cc1,29.8%
COc1ccc(C(=O)Nc2ccc([C@@H](O)[C@H]3COCC(=O)N3CC3CCCCC3)cc2)cc1,i
O=c1c2cn[nH]c2nc(SCc2cccc(Br)c2)n1-c1ccc(Cl)cc1,9.1%
COc1ccc(-c2noc([C@@H]3C[C@H](NC(=O)c4ccc(F)cc4)CN3C)n2)cc1,i
CCN(CC)Cc1ccc2c(c1)CN(C(=O)c1cccc(F)c1)CCO2,6.31µM*
O[C@H]1[C@H](n2cc(-c3cccc(F)c3)nn2)c2ccccc2C12CCNCC2,-10.4%
Cc1cc(Br)ccc1NC(=O)Cn1cc(S(=O)(=O)N2CCN(c3ccccc3F)CC2)c2ccccc2c1=O,5.8%
COCC(=O)N[C@@H]1CN(Cc2cnn(C)c2C)C[C@H]1CO,i
COC(=O)N1CCCC(c2nn(-c3cccc(Cl)c3)c(=O)[nH]2)C1 (centres undefined),-1.8%
COc1ccc(N2CCN(C(=O)CSc3nc(-c4ccccc4)no3)CC2)cc1,2.82µM*
Cc1sc2ccn(C)c(=O)c2c1C(=O)NC1CCN(Cc2ccccc2)CC1,-3.7%
COc1ccc(-c2nc3cc(C)ccc3cc2CN2CCC[C@@H]2C(N)=O)cc1OC,-43.1%
COc1ccc(Cn2ccc3nc(C)c(C(=O)NCc4cccc(OC)c4)cc3c2=O)cc1,-25.0%
Cc1noc(C)c1CC(=O)NCC1CCN(c2cc(-c3ccccc3)[nH]n2)CC1,i
COc1ccc(Cl)cc1C(=O)Nc1ccc(-c2nnc3n2CCCCC3)cc1,3.7%
CCn1c2c(c(=O)n1-c1ccccc1)CCN(Cc1cncc(OC)c1)C2,i
SMILES,Pf Dd2 growth
Cc1cccc(CN2C[C@]34C=C[C@H](O3)C(C(=O)N3CCc5ncccc5C3)C4C2=O)c1 (some centres undefined),-0.4%
Cc1ccccc1NC(=O)c1ccc(F)c(S(=O)(=O)N2CCN(c3ccccc3F)CC2)c1,22.2%
Nc1nc(C2CC(NC(=O)Cn3cnc4ccccc4c3=O)C2)cc(=O)[nH]1 (centres undefined),0.8%
Cn1cccc1CN1CCC(N2CCOC2=O)CC1,3.6%[44.1 µM]
CN(C(=O)Cc1cccc(Cl)c1)C1CCc2ccccc21 (centres undefined),i
COc1cccc(N2C(=O)NC(=NC3CCCCC3)C23CCN(Cc2ccccc2)CC3)c1,-19.4%
O=C(c1ccccc1)N1Cc2[nH]cnc2C[C@H]1c1nc(-c2ccncc2)no1,11.2µM*
COc1cncc(CN2CC[C@@H]3OCC(=O)N(Cc4ccccc4)[C@H]3CC2)c1,-9.4%[44.1 µM]
CCC(=O)N1CCc2cc(Br)cc(S(=O)(=O)N3CCCC(C(=O)Nc4ccc(CC)cc4)C3)c21 (centres undefined),i
CSc1ncc(CN2CCCN(S(=O)(=O)N3CCCC3)CC2)cn1,-11.1%
Cc1cc(-n2c(SCc3ccccc3F)nc3[nH]ncc3c2=O)ccc1Cl,-27.3%
NC(=O)c1ccc(NC(=O)C[C@H]2NC(=O)c3ccccc3NC2=O)cc1,4.6%
Cc1ccc(C(=O)N2CCCCCC2c2nnc(-c3ccccc3)o2)cn1 (centres undefined),-16.1%
COc1ccccc1N1CCN(c2ncnc3c2cnn3-c2cc(Cl)ccc2C)CC1,8.91µM*
Cc1cccc(C)c1NC(=O)CCCN1C(=O)CCn2nc(-c3cn(C)c4ccccc34)cc21,44.0%
COc1ccccc1CNC(=O)CSc1ncc2c(n1)-c1ccc(Cl)cc1N(Cc1ccccc1)S2(=O)=O,0.8%
CCOc1ccc(NC(=O)c2c(NCc3sccc3C)sc3c2CCCCC3)cc1,11.2µM*
CCc1ccc(NC(=O)Cn2c(=O)c(CNc3ccccc3)cc3cc(OC)c(OC)cc32)cc1,i
CC(C)CCNC(=O)C1Cn2cccc2C(=O)N1CC(C)C (centres undefined),6.4%
CCC(=O)N1CCN(c2nc3c(s2)CC(C(=O)Nc2cccc(C)c2C)CC3)CC1 (centres undefined),3.98µM*
CCc1ccc(Oc2c(C(F)(F)F)oc3c(CN4CCC(C)CC4)c(O)ccc3c2=O)cc1,0.316µM*
CN1CCN(c2nc3c(c(=O)[nH]2)CCN(Cc2ccc(F)cc2F)CC3)CC1,35.3%[5.79 µM]
Cc1c(C2c3nc[nH]c3CCN2Cc2ccc(CO)o2)oc2ccccc12 (centres undefined),-14.6%
CCCNC(=O)C1N(C(C)C)C(=O)C12CCCC2 (centres undefined),7.1%
O=C(Cc1ccc(Cl)cc1)Nc1cccc(-c2nnc3n2CCCC3)c1,i
SMILES,Pf Dd2 growth
CCc1c(CN2CCN(c3cccc(C)c3)C(C)C2)csc1C (centres undefined),0.2%
Cc1oc2ccn(Cc3cccc(F)c3)c(=O)c2c1C(=O)N(C)Cc1ccccc1,i
Cc1noc(-c2cccc(OC3CN(C(=O)CCCc4ccccc4)C3)c2)n1,i[5.79 µM]
Cc1ccc(-n2ncc(C(=O)NCCc3ccccc3)c2C2CCN(C(=O)OC(C)(C)C)CC2)c(C)c1,10µM*
O=C(CCCc1ccccc1)N1CCC(C2CCNC2)CC1 (centres undefined),-12.6%
COCCn1c(=O)[nH]c2cc(C(=O)NCc3ccccc3Cl)ccc2c1=O,-17.9%
Cc1ccc(CN2CCCC23Cc2ccccc2CNC3=O)cc1 (centres undefined),10µM*
Cn1c(CNCC2(COc3cccnc3)C[C@@H](O)[C@@H](O)C2)nc2ccccc21 (some centres undefined),5.1%
Cc1cc(-c2ccc(C)c(S(=O)(=O)N3CCCC(C)C3)c2)on1 (centres undefined),28.1%
O=C1CN(Cc2ccc(-c3cccs3)cc2)CCN1c1ccc(Cl)nn1,-19.1%
O=C1NCCCCCN(S(=O)(=O)c2ccccc2)[C@H]2CCCC[C@@H]12,-4.1%
CCC(Nc1ccc(-c2nc(-c3ccco3)no2)cc1[N+](=O)[O-])c1ccccc1 (centres undefined),10µM*
COc1ccccc1Cn1cnc2cccnc21,-12.9%[44.1 µM]
COc1ccc(-c2onc(C)c2C(=O)NCCSCc2ccco2)cc1,2.4%

# Assay outcomes as filed in PubChem BioAssay.
